# Compound activity: PubChem BioAssay, National Center for Advancing Translational Sciences (NCATS)
# IL-1B inflam inh: qHTS for Inhibitors of Inflammasome Signaling: IL-1-beta AlphaLISA Primary Screen. activity change, % at 57.5 µM. actives 4.7% (n = 360,000). THP-1 LPS/ATP IL-1B secretion, AlphaLISA, 16 h; stronger effect = lower value; in the data active = activity change below about -50%; inconclusive = mostly about -30% to -49%
#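 Secreted IL-1B measured by AlphaLISA bead assay after 16 h compound exposure of THP-1 cells; compounds (final up to 57.5 uM) added 1 h before LPS (250 ng/mL) and ATP (1.25 mM) stimulation; lower signal means less secretion.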
# HT1080 IDH1KD tx: qHTS for induction of synthetic lethality in tumor cells producing 2HG: qHTS for the HT-1080-IDH1KD cell line | HT-1080 IDH1 knockdown viability, ATP luminescence, 48 h | actives 2% (n = 360,000) | Potency, µM (highest dose often 46.1 µM), inactives show at the highest dose activity, negative = toxicity, most hits filed as cytotoxic;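 also: potency is read from the fitted curve at half-maximal effect; 0% = DMSO wells and -100% = cell-free medium wells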
#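 IDH1KD HT-1080 cells, 750/well, RPMI + 5% FBS; compound pinned after 2 h settling; 48 h, 37 °C; CellTiter-Glo luminescence; % activity normalised to DMSO and no-cell wells; curves fitted, classed by r2 and efficacy.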
# DT40 TDP1 CPT: qHTS for Inhibitors of human tyrosyl-DNA phosphodiesterase 1 (TDP1): qHTS in cells in presence of CPT | Potency, µM (series often up to 46.2 µM), inactives show at the top dose activity change, negative = growth inhibition, most hits filed as inhibitors | AID 686979, 2013 | chicken DT40 Tdp1-/-;hTDP1 cells + 20 nM CPT, ATP luminescence, 48 h | actives 12% (n = 420,000); also: potency is read from the fitted curve at half-maximal effect; nearly all actives have a fitted effect of over 55% in size
#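 Chicken DT40 Tdp1-/- cells complemented with human TDP1, 400 cells/well, exposed to compounds plus 20 nM camptothecin for at least 48 h at 37 C; viability read as ATP content by CellTiter-Glo luminescence.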
# TDP1 cell noCPT: qHTS for Inhibitors of human tyrosyl-DNA phosphodiesterase 1 (TDP1): qHTS in cells in absence of CPT | DT40 Tdp1-/- hTDP1 cells, no CPT, ATP luminescence, 48 h | Potency, µM (doses to about 46.2 µM), for inactives: top-dose activity change, negative = growth inhibition, hits mostly inhibitors | actives 15% (n = 420,000); also: potency is read from the fitted curve at half-maximal effect; nearly all actives have a fitted effect of over 55% in size
#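 Luminescent ATP content (CellTiter-Glo) served as the growth readout. Knockout chicken DT40 cells expressing human TDP1 were exposed to compounds without camptothecin for a minimum 48 hr at 37 °C.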
# HT1080NT lethal: qHTS for induction of synthetic lethality in tumor cells producing 2HG: qHTS for the HT-1080-NT fibrosarcoma cell line | HT-1080-NT fibrosarcoma viability, CellTiter-Glo ATP luminescence, 48 h | Potency, µM (highest dose often 46.1 µM), without a hit: at the top dose activity, negative = less viability, usual class: cytotoxic | actives 1.6% (n = 360,000);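 also: NT is the 2HG producing partner of a matched IDH1 knockdown line; potency is read from the fitted curve at half-maximal effect; 0% = DMSO-treated cells and -100% = media-only wells without cells; nearly all actives have a fitted effect of over 55% in size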
#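 HT-1080-NT fibrosarcoma cells (2HG-overproducing), 750 cells/well in RPMI with 5% FBS, dosed after 2 h and incubated 48 h at 37C. CellTiter-Glo luminescence normalized to DMSO and no-cell wells; concentration-response curves fitted and classed.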
# An asterisk follows results filed as active; ? = inconclusive; · = no result shown. Most compounds without a hit are left out; they make up all but 19% or so of the library. Unless noted, calls follow the shape of the dose curve; as a rule, active = well fitted curve in the direction sought with a large enough effect; inconclusive = small, poorly fitted or top-dose-only effect, or another doubt; inactive = no such curve, though single readings can be large; an effect the other way counts as inactive or inconclusive. Unless noted, % is scaled to controls: 0 for no effect and ±100 for the full control effect.
SMILES,IL-1B inflam inh,HT1080 IDH1KD tx,DT40 TDP1 CPT,TDP1 cell noCPT,HT1080NT lethal
CC(C)(C)OC(=O)N(CCc1ccccc1)Cc1ccccc1OCc1cccc(NC(=O)C2CCC2)c1,-11.7,-1.4%,16.4µM*,13µM*,-3.5%
Cn1nnnc1SCc1ccc([N+](=O)[O-])cc1,4.3,14.9%,15.7%,7.6%,8.9%
O=C(CN1C(=O)NC2(CCCCCC2)C1=O)c1ccc(OC(F)F)cc1OC(F)F,-15.6,-12.8%,?,?,-1.8%
COc1ccc(C(=O)NCCSc2c[nH]c3ccccc23)cc1OC,·,·,?,20.6µM*,·
O=C(c1cccs1)N1CCN(Cc2cccc([N+](=O)[O-])c2)CC1,-53.0*,27.0%,10.8%,-27.9%,23.4%
CN1CC(=O)N(CC(=O)Nc2cccc(C#N)c2)c2ccccc2C1=O,·,·,-1.7%,23.9%,·
N#Cc1ccccc1NC(=O)CC1CCCCC1,11.9,-3.5%,-15.8%,0.3%,3.1%
Cc1sc(NC(=O)CSC2=NCCS2)nc1-c1ccccc1,-97.3*,-1.5%,-22.6%,?,13.6%
COc1cccc(-c2cc(NC=O)c3ncc(-c4ccc(OC)c(OC)c4)n3c2)c1,-29.7,6.51µM*,5.17µM*,4.11µM*,2.91µM*
Cc1ccc(NC(=O)C(Cc2ccccc2)NS(=O)(=O)c2ccc3c(c2)c(=O)n(C)c(=O)n3C)cc1 (stereo unspecified),·,·,16.4µM*,?,·
COc1ccc(NS(=O)(=O)c2ccc(N3CCCCS3(=O)=O)cc2)cc1Cl,·,·,8.2µM*,4.61µM*,·
COc1cc(C(C)=O)ccc1Oc1cc(NN2CCCCC2)c([N+](=O)[O-])cc1[N+](=O)[O-],-15.8,-5.9%,23.1µM*,?,-5.6%
O=C(N/N=C/c1c(Cl)cccc1Cl)c1cccc(F)c1,3.0,12.1%,0.7%,-0.3%,11.9%
Cc1cc(C)n(CC(=O)NNC(=O)COc2ccc(Br)cc2F)n1,10.9,0.7%,-6.6%,-6.1%,0.0%
Cc1sc(NC(=O)CSc2ncn(-c3ccccc3)n2)nc1-c1ccccc1,0.0,-5.2%,?,-58.3%,8.8%
CCOC(=O)/C(C#N)=C\c1cc(C)n(-c2ccccc2)c1C,-21.0,6.7%,?,?,17.0%
CC(=O)Nc1ccc(NC(=O)COC(=O)c2ccccc2OCc2cccc(Br)c2)cc1,·,·,-25.8%,-18.6%,·
O=C(CN1CCOCC1)N1CCN(c2nnc(-c3ccccc3)c3ccccc23)CC1,-14.4,9.7%,?,-20.0%,6.6%
CCOC(=O)CSc1nc2cc(C(=O)N3CCC(C(N)=O)CC3)ccc2c(=O)n1C1CCCCC1,-4.9,4.8%,-2.1%,-11.3%,0.0%
COc1cccc(N2CCN(C(=O)CCn3nc(C)c(S(=O)(=O)N4CCCC4)c3C)CC2)c1,·,·,?,14.6µM*,·
Cc1ccc(OCCNC(=O)CCNC(=O)c2ccc(Cl)cc2)cc1,-10.8,-0.6%,-9.8%,-20.3%,-8.6%
CC(=O)C(=Nc1cccc(Cl)c1)NNc1ccccc1C,22.5,-18.6%,?,14.6µM*,-18.1%
COc1ccc(CNC(=S)Nc2ccccc2)cc1Cl,?,-9.1%,-22.2%,-9.6%,-4.3%
CCOc1ccc(NC(=O)CN(C)C(=O)c2ccc(N3CCCC3)c([N+](=O)[O-])c2)cc1OCC,-4.0,-10.4%,0.1%,-19.6%,-1.5%
Cc1ccc(NC(=S)/N=C(\N)Nc2nc(C)c3cc(C)ccc3n2)c(C)c1,-17.0,?,20.6µM*,11.6µM*,-12.2%
SMILES,IL-1B inflam inh,HT1080 IDH1KD tx,DT40 TDP1 CPT,TDP1 cell noCPT,HT1080NT lethal
OCC(S)CS (stereo unspecified),·,·,?,16.8µM*,·
CC(=O)O[C@]1(C(C)=O)CC[C@H]2[C@@H]3C=C(C)C4=CC(=O)CC[C@@H]4[C@H]3CC[C@@]21C,?,-0.2%,?,4.61µM*,?
COc1ccccc1C(=O)N(Cc1sccc1C)C1CCS(=O)(=O)C1 (stereo unspecified),-9.3,10.0%,-10.8%,2.6%,9.7%
O=C(Cc1ccc(NC(=O)C2CCCN(C(=O)CCc3ccccc3)C2)cc1)Nc1cccc(C(=O)N2CCCC2)c1 (stereo unspecified),6.7,-4.0%,23.1µM*,13µM*,5.4%
COc1ncccc1-c1cc2nc(NCCCN(C)C)n(C)c(=O)c2s1,-4.0,-27.2%,8.2µM*,8.2µM*,-23.3%
COc1cccc(N2CCN(C(=O)C3CCN(S(=O)(=O)c4ccc5c(c4)CC(C)N5C(C)=O)CC3)CC2)c1 (stereo unspecified),10.5,-1.3%,?,?,-19.0%
CC(C)CC1NC(=O)c2cc3ccccc3cc2-n2c1nc1ccc(F)cc1c2=O (stereo unspecified),23.9,-2.0%,23.1µM*,23.1µM*,-7.8%
O=C(COC(=O)C1CC2CCCC(C1)C2=O)NNC(=O)c1ccccc1F (stereo unspecified),1.0,7.6%,-0.5%,0.6%,-1.0%
COc1ccc(-c2ccc(N(C)C)cc2)cc1[C@H]1[C@H]2C=CC[C@@H](C)[C@@H]2C(=O)N1Cc1ccccc1,9.7,7.7%,11.6µM*,8.2µM*,9.9%
COc1cc(/C=C(\C#N)c2nc(-c3cc4ccccc4oc3=O)cs2)ccc1O,23.2,-1.3%,18.4µM*,18.4µM*,-2.5%
CCCCn1c(SCC(=O)Nc2cc(NC(=O)c3ccco3)ccc2C)nc2ccccc2c1=O,17.6,11.2µM*,?,23.1µM*,?
O=C1NC(=O)C(Cc2ccccc2)(C2CCN(Cc3cccn3-c3cccnc3)CC2)N1 (stereo unspecified),·,·,1.8%,-17.9%,·
O=C(CCN1Cc2ccccc2C1)c1ccc2c(c1)OCCO2,-89.6*,11.2µM*,3.66µM*,5.17µM*,?
CN(Cc1ccccc1)C(=O)Nc1c(Cl)cccc1Cl,-16.4,?,-5.1%,0.5%,1.1%
COC(=O)C1=CN(c2cc(C)cc(C)c2)C=C(C(=O)OC)C1c1cccc(F)c1,?,9.3%,18.4µM*,13µM*,0.6%
O=C(Nc1ccc2c(c1)OCCO2)C(=O)c1c[nH]c2ccccc12,?,?,10.3µM*,?,7.31µM*
CS(=O)(=O)Nc1cccc2cccnc12,46.2,4.4%,4.61µM*,4.61µM*,-7.9%
COC(=O)C1=C(C(=O)OC)[C@]2([C@@H]3CC=CCN[C@@H](Cc4ccccc4)C(=O)N3Cc3ccccc3)C=C[C@H]1O2,9.9,5.7%,18.4µM*,11.6µM*,9.1%
CCOc1ccc(NC(=O)Nc2cccn(Cc3ccccc3)c2=O)cc1,-74.2*,?,?,14.6µM*,?
CCOP(=O)(OCC)C1NC(=O)N(c2ccccc2)C1=O (stereo unspecified),10.7,24.7%,2.3%,4.6%,27.0%
OC[C@H](S)CS,·,·,8.91µM*,15.8µM*,·
